Assay outcomes: PubChem BioAssay, Broad Institute
The full list was thinned out, with hits kept by preference.
PD-1 reversal: activators reversing PD-1 mediated T-cell inhibition, primary screen, luminescence, primary human CD4 T cells, PD-L1 beads. CellTiter-Glo 96 h. activation, % (test concentration not listed). 29,000 tested, under 10 active; call rule not given here
NOMO-1 viab: NOMO-1 AML cell viability reduction, primary screen, STK33 inhibitor project, CellTiter-Glo luminescence; NOMO-1 AML viability, 72 h; inhibition, % (concentration not given with the values); actives 7.5% (n = 37,000); in the data active = inhibition above about 80%; inconclusive = no clear call, values can overlap the other calls
STK33 kin inh: STK33 kinase inhibitors, primary screen, biochemical, luminescence, ADP-Glo, MBP substrate; AID 2322, 2010; inhibition, % at 12.5 µM; actives 0.44% (n = 27,000); in the data active = inhibition above about 20%; inconclusive = no clear call, values can overlap the other calls
Target sequence (Q9BYT3 whole entry, looked up): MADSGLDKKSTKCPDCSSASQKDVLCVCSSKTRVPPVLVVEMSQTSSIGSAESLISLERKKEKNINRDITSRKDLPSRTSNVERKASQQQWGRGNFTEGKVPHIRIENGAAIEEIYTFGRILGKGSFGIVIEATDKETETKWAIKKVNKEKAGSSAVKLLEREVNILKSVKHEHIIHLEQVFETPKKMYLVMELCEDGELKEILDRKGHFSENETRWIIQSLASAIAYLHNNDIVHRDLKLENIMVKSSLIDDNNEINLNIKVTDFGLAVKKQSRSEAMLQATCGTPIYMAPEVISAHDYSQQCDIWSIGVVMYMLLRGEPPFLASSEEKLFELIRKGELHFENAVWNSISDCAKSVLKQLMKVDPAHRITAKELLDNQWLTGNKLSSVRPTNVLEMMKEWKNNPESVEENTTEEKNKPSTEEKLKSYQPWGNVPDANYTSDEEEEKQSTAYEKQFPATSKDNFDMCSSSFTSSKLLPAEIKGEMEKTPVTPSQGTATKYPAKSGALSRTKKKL
Large screens that a line does not name were inactive.

COc1ccc(S(=O)(=O)Nc2ccc3c(c2)C(=O)N([C@H](C)CO)C[C@H](C)[C@@H](CN(C)Cc2ccc(Oc4ccccc4)cc2)O3)cc1	none (no result: STK33 kin inh)
CCc1ccc(NC(=O)CSc2nc(C)cc(C)n2)cc1	none
Cc1ccc(N(C(C)C(=O)Nc2cc(Cl)cc(Cl)c2)S(C)(=O)=O)cc1C (stereo unspecified)	none
COC(=O)C(NC(=O)c1ccc([N+](=O)[O-])o1)C(C)C (stereo unspecified)	NOMO-1 viab 113 (no result: PD-1 reversal)
C(=N/n1cnnc1)/c1cccc2c1OCCCO2	none
COc1ccc(S(=O)(=O)Nc2ccc3c(c2)C(=O)N([C@H](C)CO)C[C@@H](C)[C@@H](CN(C)Cc2ccc(Oc4ccccc4)cc2)O3)cc1	NOMO-1 viab 111 (no result: STK33 kin inh)
C[C@H]1CN([C@@H](C)CO)C(=O)c2cc(NC(=O)C3CCCCC3)ccc2O[C@H]1CN(C)Cc1ccc2c(c1)OCO2	NOMO-1 viab 92
CCOc1c(CNCc2ccccn2)cccc1OC	none
Cc1cccc(C(=O)NN(c2ccccc2)c2ccccc2)c1	none (no result: STK33 kin inh)
C=C1CCC2C(C(=O)O)=COC(O[C@@H]3O[C@H](CO)[C@@H](O)[C@H](O)[C@H]3O)C12 (stereo partly specified)	none
COc1cccc(C(=O)NC(c2ccc(Cl)cc2)c2c(O)ccc3ccccc23)c1 (stereo unspecified)	NOMO-1 viab 108
COc1ccc(C#Cc2ccc3c(c2)[C@]2(C(=O)N3)[C@H](C(=O)NC[C@H](O)c3ccccc3)[C@H]3C(=O)O[C@H](c4ccccc4)[C@H](c4ccccc4)N3[C@@H]2c2ccccc2OCCO)cc1	none (no result: PD-1 reversal, NOMO-1 viab)
CC(O)c1cncc2c(=O)n3c(cc12)-c1[nH]c2ccccc2c1CC3 (stereo unspecified)	STK33 kin inh inconclusive
O=C(c1ccccc1)c1cccc(N=Cc2c(O)[nH]c(=O)[nH]c2=O)c1	none (no result: STK33 kin inh)
COc1cccc(C(=O)NC(c2ccc([N+](=O)[O-])cc2)c2c(O)ccc3ccccc23)c1 (stereo unspecified)	NOMO-1 viab 114 (no result: PD-1 reversal)
Cc1ccc(NC(=O)c2ccc(OC(=O)CN3C(=O)c4ccccc4C3=O)cc2)cc1	none (no result: PD-1 reversal)
Cc1c(S(=O)(=O)c2ccc(Cl)cc2)csc1C(=O)N(c1ccccc1)S(C)=O (stereo unspecified)	none (no result: STK33 kin inh)
CCOC(=O)c1sc(NC(=O)c2cc3ncc(Br)cn3n2)c(C(=O)OCC)c1C	none (no result: PD-1 reversal)
CCn1c(SCC(=O)Nc2ccc(C)cc2C)nnc1-c1cccs1	none
C[C@H]1CN([C@@H](C)CO)C(=O)c2cccc(NC(=O)Nc3ccc(F)cc3)c2O[C@H]1CN(C)C(=O)Nc1ccc2c(c1)OCO2	none (no result: STK33 kin inh)
CSc1ccc(C(Nc2cc(C)ccn2)c2ccc3ccc(C)nc3c2O)cc1 (stereo unspecified)	none (no result: PD-1 reversal)
Cc1cc(C(F)F)n2nc(C(=O)Nc3c(C)nn(Cc4ccc(Cl)cc4)c3C)nc2n1	none
CC1=CC(C)(C)N2C(=O)C(=O)c3cc(OC(=O)CN4C(=O)c5cccc6cccc(c56)C4=O)cc1c32	NOMO-1 viab 119
COC(=O)c1ccccc1NC(=O)c1ccc(NC(=O)COc2ccccc2C)cc1	NOMO-1 viab inconclusive
C[C@H](CO)N1C[C@H](C)[C@H](CN(C)C(=O)NC2CCCCC2)Oc2ccc(NC(=O)Nc3ccc(C(F)(F)F)cc3)cc2CC1=O	none
COc1ccc(C(c2ccc3cccnc3c2O)N2CCOCC2)cc1 (stereo unspecified)	NOMO-1 viab 118 (no result: STK33 kin inh)
Cc1ccc2nc(-c3cccnc3)cc(C(=O)Nc3sc4c(c3C(N)=O)CCCCCC4)c2c1	NOMO-1 viab inconclusive
C[C@@H]1CN([C@H](C)CO)C(=O)Cc2cc(NC(=O)Nc3ccc(C(F)(F)F)cc3)ccc2O[C@H]1CN(C)Cc1ccc(C(F)(F)F)cc1	NOMO-1 viab 94
O=C(c1ccccc1)c1ccc(-c2ccccc2)cc1	NOMO-1 viab 91 (no result: STK33 kin inh)
COc1ccc(CN(C)C[C@@H]2Oc3c(NC(=O)Nc4ccc(C(F)(F)F)cc4)cccc3C(=O)N([C@@H](C)CO)C[C@@H]2C)cc1	none (no result: PD-1 reversal, STK33 kin inh)
COc1ccc(S(=O)(=O)Nc2ccc3c(c2)CC(=O)N([C@@H](C)CO)C[C@@H](C)[C@@H](CN(C)Cc2ccc(Oc4ccccc4)cc2)O3)cc1	NOMO-1 viab inconclusive
Cc1ccc(NC(=O)c2cccc(S(=O)(=O)Nc3cccc(C(=O)O)c3)c2)cc1	none (no result: PD-1 reversal)
CNc1ccccc1C(=O)N1CCc2c([nH]c3ccccc23)C1=O	NOMO-1 viab 95 (no result: PD-1 reversal)
Cc1ccc(S(=O)(=O)c2nc(-c3ccccc3F)oc2NCC2CCCO2)cc1 (stereo unspecified)	none
Cc1cc(C)cc(N(CC(=O)O)S(=O)(=O)c2ccccc2)c1	none (no result: PD-1 reversal)
C=C(C)CC1C(=O)NN=C1C (stereo unspecified)	none (no result: STK33 kin inh)
CC(C)(C)c1cc(C(=O)CSc2nc3ccccc3[nH]2)cc(C(C)(C)C)c1O	NOMO-1 viab 102 (no result: PD-1 reversal)
NC(=O)C1CCN(CCC(=O)Nc2ccc(F)cc2)CC1	none (no result: PD-1 reversal)
Cc1ccc(-c2nc3ccccc3[nH]2)cc1NC(=O)C(C)Oc1ccc(Cl)cc1Cl (stereo unspecified)	none
O=C(O)CCC(=O)c1ccc(-c2ccccc2)cc1	none (no result: PD-1 reversal)
C[C@H]1CN([C@@H](C)CO)C(=O)Cc2cc(NS(=O)(=O)c3ccc(F)cc3)ccc2O[C@@H]1CN(C)CC1CCCCC1	NOMO-1 viab 123
CC(=O)Nc1ccc(NC(=O)CN(c2cccc(C(F)(F)F)c2)S(C)(=O)=O)cc1	none
Cc1ccc2ccc(C(Nc3ccccn3)c3c(F)cccc3Cl)c(O)c2n1 (stereo unspecified)	NOMO-1 viab 110
Cc1csc2sc(COC(=O)Nc3ccccc3)c(C)c12	NOMO-1 viab 120 (no result: STK33 kin inh)
COc1ccc(S(=O)(=O)Nc2ccc3c(c2)C(=O)N([C@@H](C)CO)C[C@@H](C)[C@H](CN(C)Cc2ccc(-c4ccccc4)cc2)O3)cc1	NOMO-1 viab 122 (no result: STK33 kin inh)
O=C(c1ccc(NS(=O)(=O)c2cccc3cccnc23)cc1)N1CCOCC1	none
CC1(C)CC(=O)c2c(SCCOC(=O)c3ccccc3Cl)sc(C#N)c2C1	none (no result: STK33 kin inh)
O=[N+]([O-])c1ccccc1C(c1c[nH]c2ccccc12)c1c[nH]c2ccccc12	STK33 kin inh inconclusive
CCOc1ccc(Cl)cc1S(=O)(=O)n1cnc2ccccc21	NOMO-1 viab 114 (no result: PD-1 reversal)
